Bioassay records deposited in PubChem BioAssay by The Scripps Research Institute Molecular Screening Center.
PG9 binder: small molecules binding HIV-1 gp120 antibody PG9; TR-FRET gp120-PG9 antibody binding; inhibition, % at 6.7 µM; 0.43% of 360,000 active; in the data active = inhibition above about 8.5%
MsrA inhibitor: inhibits bovine methionine sulfoxide reductase A | purified bovine MsrA, absorbance read-out | inhibition, % at 15.5 µM | 0.75% of 360,000 active; in the data active = inhibition above about 4.5%;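 note: 0% = vehicle wells with enzyme and 100% = reference inhibitor wells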
rCAG binder-1: r(CAG) repeat RNA binding | TO-PRO-1 dye displacement fluorescence | 1.3% of 370,000 active | AID 651821 | inhibition, % at 3 µM;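 active = inhibition above the plate cutoff, the mean of all test compounds on that plate plus 3 SD, cut at about 35% in these data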;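 note: 0% = DMSO alone and 100% = 100 µM mitoxantrone as full dye displacement; higher means more dye released from RNA so lower well fluorescence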
HGIII-sPLA2 inh: Blocks human group III sPLA2 activity | Q9NZ20 | QFRET BODIPY PC-A2 liposome hydrolysis, fluorescence | inhibition, % at 12.2 µM | 0.56% of 370,000 active;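 active = inhibition above mean plus 3 SD of compounds lying within the high and low control bounds, cut at about 19% in these data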;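 note: 0% = median of test compound wells and 100% = no enzyme DMSO wells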
Target sequence (Q9NZ20 whole entry, looked up): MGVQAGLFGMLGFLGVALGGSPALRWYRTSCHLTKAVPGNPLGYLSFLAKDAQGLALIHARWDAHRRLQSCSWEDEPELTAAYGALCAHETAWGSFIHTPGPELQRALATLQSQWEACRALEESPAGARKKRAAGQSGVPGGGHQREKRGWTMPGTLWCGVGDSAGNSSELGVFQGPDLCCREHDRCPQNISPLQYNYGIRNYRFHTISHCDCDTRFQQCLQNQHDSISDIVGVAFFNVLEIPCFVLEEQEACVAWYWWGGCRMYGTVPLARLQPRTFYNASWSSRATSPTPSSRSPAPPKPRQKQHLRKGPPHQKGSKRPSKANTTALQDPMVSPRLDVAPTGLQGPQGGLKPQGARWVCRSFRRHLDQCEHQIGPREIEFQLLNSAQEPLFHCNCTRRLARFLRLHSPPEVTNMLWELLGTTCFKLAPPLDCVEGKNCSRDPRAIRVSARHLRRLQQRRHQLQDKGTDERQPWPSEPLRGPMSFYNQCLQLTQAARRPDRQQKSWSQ
MsrA act: activates bovine MsrA enzyme; 0.3% of 360,000 active; AID 602163; activation, % at 10.6 µM; purified bovine MsrA, absorbance read-out; in the data active = activation above about 7.5%;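 note: 0% = vehicle and 100% = reference activator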
rCAG binder conf: r(CAG) RNA repeat binding, confirmation; TO-PRO-1 dye displacement fluorescence; 70% of 4,300 active; inhibition, % at 3 µM; shares compounds with rCAG binder-1; AID 652065;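 active = inhibition above a per-plate cutoff, the mean inhibition of sample wells plus 3 SD, cut at about 35% in these data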;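 note: loss of TO-PRO-1 fluorescence as compound displaces dye from 1x1 AA loop RNA; 0% = DMSO only wells and 100% = 100 µM mitoxantrone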
DNA CAG counter: DNA CAG dye complex inhibition counter-screen; shares compounds with rCAG binder-1; d(CAG) DNA oligo TO-PRO-1 dye displacement, fluorescence; inhibition, % at 3 µM; 94% of 4,300 active; AID 652068;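 active = inhibition above its plate's cutoff, the mean test-well inhibition plus 3 SD, cut at about 4.8% in these data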;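 note: 0% = DNA dye mix with DMSO and 100% = 100 µM mitoxantrone; hits displace the dye from DNA and so lower well fluorescence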
dCAG dye DR: counter-screen for rCAG binders: inhibitors of DNA CAG TO-PRO-1 complex; shares compounds with rCAG binder-1; DNA CAG/GTC duplex TO-PRO-1 dye displacement fluorescence; IC50, µM; 20% of 250 active; AID 686960; in the data active = IC50 below about 10 µM
dCAG DNA bind: DNA CAG dye complex inhibition, late stage dose response. shares compounds with rCAG binder-1. d(CAG) DNA duplex TO-PRO-1 dye displacement, fluorescence. IC50, µM. 80% of 30 active
rCAG binder-2: molecules binding r(CAG) RNA repeats, late stage dose response; shares compounds with rCAG binder-1; r(CAG) RNA TO-PRO-1 dye displacement, fluorescence; IC50, µM; 100% of 30 active
Starred values were filed as active, the others as inactive. Shown are actives, neighbours in structure and some others; about 3.2% of the full set was active somewhere. Unless noted, the rule behind the calls is not given here.

How did CCOC(=O)C1=C(N)n2c(s/c(=C\c3ccco3)c2=O)=C(C(=O)OC(C)C)C1c1ccco1 (stereo not given) do in these assays?
PG9 binder: 2; MsrA inhibitor: 2; rCAG binder-1: 40*; HGIII-sPLA2 inh: -11; MsrA act: -11; rCAG binder conf: 16; DNA CAG counter: 7.1*

What do the screens show for `COc1ccc(C(=O)CSc2nnc(-c3n[nH]c4c3CCC4)n2N)cc1OC`?
rCAG binder-1: 2; HGIII-sPLA2 inh: -4

Results for NNC(=O)c1cc2ccccc2cc1O ?
PG9 binder: -1; MsrA inhibitor: 2; rCAG binder-1: 41*; HGIII-sPLA2 inh: 9; MsrA act: -7; rCAG binder conf: 5; DNA CAG counter: 4

Results for CC1(C(=O)NS(=O)(=O)c2ccc3ccccc3c2)CCN1C(=O)Cc1ccc(Cl)cc1Cl (stereo not given) ?
PG9 binder: 0; MsrA inhibitor: -2; rCAG binder-1: 52*; HGIII-sPLA2 inh: -5; MsrA act: -2; rCAG binder conf: 54*; DNA CAG counter: 18*

Results for COC(=O)c1sc(N2C(=O)C(O)=C(C(=O)c3ccc(C)o3)C2c2ccc([N+](=O)[O-])cc2)nc1C (stereo not given) ?
PG9 binder: -1; MsrA inhibitor: 3; rCAG binder-1: 66*; HGIII-sPLA2 inh: 4; MsrA act: -4; rCAG binder conf: 68*; DNA CAG counter: 28*; dCAG dye DR: 3.3*

How did COC(=O)[C@]12C=CCN1[C@@H](c1ccc(OC)c(OC)c1)c1c(c3ccccc3n1S(=O)(=O)c1ccc(C)cc1)C2 do in these assays?
rCAG binder-1: 10; HGIII-sPLA2 inh: 2

Results for O=C(c1cccc(Cl)c1)N1CCN(c2ccnc3cc(Cl)ccc23)CC1 ?
HGIII-sPLA2 inh: -15

Results for NC(Cc1ccc(C(F)(F)F)cc1)c1csc(NC(=O)Nc2ccccc2)n1 (stereo not given) ?
PG9 binder: 1; MsrA inhibitor: 0; rCAG binder-1: 35*; HGIII-sPLA2 inh: 7; MsrA act: 2; rCAG binder conf: 16; DNA CAG counter: 7.5*

How did CC(C)CSC1=NSC2=NC(=O)/C(=C\c3coc4ccccc4c3=O)C(=N)N12 do in these assays?
PG9 binder: -1; MsrA inhibitor: 1; rCAG binder-1: 61*; HGIII-sPLA2 inh: -38; MsrA act: 2; rCAG binder conf: 59*; DNA CAG counter: 55*

Results for O=C(O)C1=CC[C@@H](c2ccc(Cl)cc2)N(S(=O)(=O)c2ccc(Cl)cc2)[C@H]1c1ccccc1 ?
PG9 binder: 0; MsrA inhibitor: 0; rCAG binder-1: 65*; HGIII-sPLA2 inh: -32; MsrA act: -1; rCAG binder conf: 69*; DNA CAG counter: 30*

Results for O=C(N/N=C1/CC2CCC1C2)c1cc2ccccc2cc1O (stereo not given) ?
PG9 binder: -5; MsrA inhibitor: 0; rCAG binder-1: 51*; HGIII-sPLA2 inh: 6; MsrA act: -4; rCAG binder conf: 9; DNA CAG counter: 4

Results for O=C1c2cc(O)cc(O)c2C(=O)c2c1cc(O)c([C@@H](CO)CCO)c2O ?
PG9 binder: -11; MsrA inhibitor: 1; rCAG binder-1: 53*; HGIII-sPLA2 inh: -4; MsrA act: -2; rCAG binder conf: 44*; DNA CAG counter: 19*

How did O=C(OCC#CCSc1nnc(-c2c[nH]c3ccccc23)o1)c1ccc(F)cc1 do in these assays?
HGIII-sPLA2 inh: -38

How did COCC(=O)Nc1sc2c(c1C(=O)OC)CCCC2 do in these assays?
PG9 binder: -2; MsrA inhibitor: 0; rCAG binder-1: 4; HGIII-sPLA2 inh: 1; MsrA act: -3

How did CN(Cc1ccc(F)cc1)S(=O)(=O)c1nnc(NC(=O)c2ccccc2)s1 do in these assays?
PG9 binder: -1; MsrA inhibitor: 2; rCAG binder-1: 42*; HGIII-sPLA2 inh: -1; MsrA act: -4; rCAG binder conf: 43*; DNA CAG counter: 11*

Results for O=C(/C=C/c1ccco1)Nc1ccc(-c2nc3ccccc3[nH]2)cc1 ?
PG9 binder: -1; MsrA inhibitor: 1; rCAG binder-1: 10; HGIII-sPLA2 inh: -2; MsrA act: -3

What do the screens show for `COc1ccc(C(=O)NNC(=S)NC(=O)c2cc(-c3ccccc3)nc3ccccc23)cc1`?
PG9 binder: -1; MsrA inhibitor: 1; rCAG binder-1: 65*; HGIII-sPLA2 inh: -3; MsrA act: 1; rCAG binder conf: 79*; DNA CAG counter: 33*

Results for COc1cc(NC(=O)CSc2nc(C)cc(=O)[nH]2)cc(OC)c1 ?
rCAG binder-1: 1; HGIII-sPLA2 inh: 9

Results for CCOC(=O)c1c(NC(=O)CSc2nnc(C)c(=O)[nH]2)sc(C)c1-c1ccc(C)cc1 ?
PG9 binder: 5; MsrA inhibitor: -1; rCAG binder-1: 43*; HGIII-sPLA2 inh: -4; MsrA act: -3; rCAG binder conf: 79*; DNA CAG counter: 44*

How did COC1=C[C@H](C(=O)NCCNC(C)=O)[C@@]2(C)Cc3ccccc3[C@H]2CC1=O do in these assays?
rCAG binder-1: 4; HGIII-sPLA2 inh: 4

Results for COc1ccc(NC(=O)c2ccccc2NS(=O)(=O)c2ccc(C)cc2)c([N+](=O)[O-])c1 ?
PG9 binder: 1; MsrA inhibitor: 1; rCAG binder-1: 56*; HGIII-sPLA2 inh: -34; MsrA act: -3; rCAG binder conf: 60*; DNA CAG counter: 25*

Results for CCc1nnc(NS(=O)(=O)c2ccc(NC(=O)C(c3ccccc3)c3ccccc3)cc2)s1 ?
PG9 binder: 0; MsrA inhibitor: 1; rCAG binder-1: 84*; HGIII-sPLA2 inh: -85; MsrA act: -1; rCAG binder conf: 72*; DNA CAG counter: 34*; dCAG dye DR: 9.2*

Results for COc1cc(C2Nc3cccc4cccc(c34)N2)cc(OC)c1OC(C)=O ?
PG9 binder: -1; MsrA inhibitor: 0; rCAG binder-1: 29; HGIII-sPLA2 inh: -8; MsrA act: 0
